Screening data as filed in PubChem BioAssay.
Hits are enriched below; roughly 2.8% of the tested compounds scored in any of these assays.
PTHR1 ag: PTHR1 (human) receptor agonism | hit rate 0.075% among 410,000 | AID 743266 | HEK293 GP2 PTHR1 cells, GloSensor cAMP luminescence, 1 h | Potency, µM (highest dose often 115 µM), without a hit: at the top dose activation, hits mostly activators | Q03431; note: potency is the fitted concentration of half-maximal effect; nearly all actives have a fitted effect of over 55% in size
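HEK-293-derived GP2 cells expressing PTHR1 and a GloSensor cAMP reporter, 3,000/well, plated overnight, given luciferin plus IBMX (each 0.5 mM as added) for 1 h at 37 °C, then compound for 1 h at 37 °C. Luminescence was read after 15 min at room temperature.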
MBNL1 CUG block: MBNL1-poly(CUG) RNA binding inhibition. Q9NR56. TR-FRET MBNL1-His/biotin-(CUG)12 binding, 665/545 ratio. Potency, µM (highest dose often 57.5 µM), without a hit: top-dose activity change, negative = inhibition, actives largely listed as inhibitors. hit rate 0.036% among 280,000. AID 2675; active = well fitted inhibition curve with a large enough effect in the signal ratio, with a control signal flat, not every such curve was filed as active; inconclusive = small, poorly fitted or top-dose-only effect, or effect the other way, or a change in a side signal; inactive = no such curve, though single readings can be large or run the other way; the % refers to the signal ratio; note: potency is the fitted concentration of half-maximal effect; % is set by controls: 0 for no effect and ±100 for the full control effect
Target sequence (Q9NR56 whole entry, looked up): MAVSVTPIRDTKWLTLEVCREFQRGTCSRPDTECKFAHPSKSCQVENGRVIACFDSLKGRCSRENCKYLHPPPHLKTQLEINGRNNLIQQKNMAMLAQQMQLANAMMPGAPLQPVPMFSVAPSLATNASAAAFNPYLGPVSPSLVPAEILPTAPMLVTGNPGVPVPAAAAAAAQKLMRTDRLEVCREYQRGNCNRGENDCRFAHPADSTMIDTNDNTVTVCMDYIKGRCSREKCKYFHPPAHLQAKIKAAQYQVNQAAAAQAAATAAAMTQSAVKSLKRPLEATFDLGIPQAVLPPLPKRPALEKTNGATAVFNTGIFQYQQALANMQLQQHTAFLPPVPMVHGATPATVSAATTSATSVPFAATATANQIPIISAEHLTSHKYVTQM
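MBNL1-His + Biotin-(CUG)12, cpd titration 92 nM–58 uM; Tb anti-His Ab 0.055 ng/ul, SA-XL665 5 nM (final); 60 min RT; ratiometric 665/545 nm, Ex 340 nm; normalized to buffer and full-complex controls.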
CBFb-RUNX1 inh: blocks binding between human CBF-beta and RUNX1. Q01196+Q13951. AlphaScreen CBFb-His/RUNX1-biotin binding, biochemical. Potency, µM (titrated, usually from 59.8 µM), for inactives: at the highest dose activity, negative = inhibition, most hits filed as inhibitors. 230,000 tested, under 10 active. AID 1477; note: % of control where 0% means no effect
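Room-temperature protein-protein interaction test with 30 nM each of His-tagged CBF-beta and biotinylated RUNX1, 15 min with compound, then 90 min with nickel plus streptavidin beads. Signal read in AlphaScreen mode.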
DRD3 antagonist: blocks the human D3 dopamine receptor | P35462 | D3R cells, DiscoveRx beta-arrestin luminescence, antagonist mode; active compounds read low | max response, negative = inhibition, % | hit rate 2.5% among 360,000; in the data active = max response below about -50%; inconclusive = no clear call, values can overlap the other calls; note: % is set by controls: 0 for no effect and ±100 for the full control effect
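Cells plated overnight at 1500 cells/well, then exposed to library compounds with dopamine controls for 90 minutes at 37 degrees C. DiscoveRx reagent added for 30–60 minutes at room temperature; luminescence read, quantitative HTS format.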
DRD3 agonist: agonists of human D3 dopamine receptor; AID 652048; max activation, %; D3R DiscoveRx beta-arrestin cells, luminescence, 90 min; P35462; hit rate 0.58% among 410,000; in the data active = max activation above about 30%; note: 0% is about no effect
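Cells at 1500/well, incubated overnight, then treated with pinned compounds (dopamine as control) for 90 min at 37 degrees C. DiscoveRx reagent added for 30 - 60 minutes at room temperature; luminescence read.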
Integrin act MD: integrin-mediated muscular dystrophy alleviation activation; Potency, µM (highest dose often 38.3 µM), for the others: top-dose activation, most hits filed as activators; alpha7betagal myoblasts, beta-gal FDG fluorescence, 48 h; hit rate 0.064% among 350,000;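 note: potency is the fitted concentration of half-maximal effect; 100% = response of the positive control SU9516; nearly all actives have a fitted effect of over 60% in size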
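Alpha7betagal+/- myoblasts (passage 13) were plated 16-24 hr, then exposed to compounds (1:260 dilution of DMSO stock) for 48 hours at 37C. After MPER lysis, β-galactosidase reporter activity was read as FDG fluorescence (ex 480/em 540) after 30 minutes.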
* hit, by the source's call; i = inactive; ? = inconclusive; nt = no result given; [ ] = dose if it differs, or a comment. Unless noted, calls come from the whole dose curve; as a rule, active = well fitted curve in the direction sought with a large enough effect; inconclusive = small, poorly fitted or top-dose-only effect, or another doubt; inactive = no such curve, though single readings can be large; an effect the other way counts as inactive or inconclusive.

SMILES | PTHR1 ag | MBNL1 CUG block | CBFb-RUNX1 inh | DRD3 antagonist | DRD3 agonist | Integrin act MD
CC(C)CC(N)c1csc(NC(=O)c2cc(C(C)(C)C)nn2Cc2ccccc2)n1 (stereo not drawn) | -6.9% | nt | nt | 6.4 | 1.0 | nt
CC(=C/c1ccccc1)/C=N/Nc1nc(N2CCCCC2)nc(N2CCCCC2)n1 | -12.2% | nt | 4.3% | 14.7 | 32.3* | 19.8%
CCOc1ccccc1N1CCN(CC(=O)NC(C)c2ccccc2)CC1 (stereo not drawn) | -7.7% | -1.0% | nt | -89.1* | -22.1 | 23.5%
Nc1nc(SCC(=O)N2CCN(c3ccc(F)cc3)CC2)n[nH]1 | i | nt | nt | -11.9 | 4.1 | 14.6%
O=C(CSC(=S)N1CCCCC1)Nc1nc(-c2ccccc2)c(-c2ccccc2)o1 | 26.4%[57.5 µM] | 4.3% | 0.4% | -51.8* | -40.2 | -21.9%
O=C(CCN1Cc2ccccc2C1)c1ccc2c(c1)OCCO2 | -3.6%[57.5 µM] | -10.4% | -0.4% | -52.4* | -28.9 | -75.3%
COc1ccc(CNC(=O)c2cc(=O)[nH]c3ccc(S(=O)(=O)N4CCCC4)cc23)c(OC)c1 | -10.8% | nt | nt | nt | 11.4 | nt
CC1CCC/C(=C\c2ccc(O)cc2)C1=O (stereo not drawn) | -36.9% | nt | nt | -11.0 | -9.2 | -51.7%
O=C(Nc1cccc(N=Cc2cc(Br)cc(Br)c2O)c1)c1ccco1 | -8.1% | 12.8% | 6.6% | -61.1* | 11.3 | -41.4%
O=C(Nc1ccc2c(c1)OCCO2)C(CCc1ccccc1)N(Cc1ccccc1)Cc1ccccc1 (stereo not drawn) | -20.6% | nt | nt | 0.0 | -2.3 | nt
FC(F)(F)c1cnc(NNC(=S)Nc2ccc(Cl)cc2)c(Cl)c1 | -25.3% | 17.0% | -14.3% | -64.1* | -11.8 | -53.4%
CCN1CCc2c(sc(NC(=O)CSc3ccccc3)c2-c2nc3ccccc3s2)C1 | -24.1% | nt | nt | nt | -24.4 | nt
O=C(CCS(=O)(=O)Cc1ccc(Cl)cc1)NCCc1ccccc1 | i | -7.1% | -0.2% | 7.0 | 2.1 | -15.2%
Cc1ccc(O)c(N=Cc2cc(Cc3ccccc3)cc([N+](=O)[O-])c2O)c1 | i | 3.7% | ? | ? | 10.1 | -57.9%
CCC(C)NCCCCOc1ccc(Cl)cc1C (stereo not drawn) | -14.1% | -12.6% | -2.4% | -59.5* | -10.6 | -47.6%
O=C(O)Cc1cccc(=O)c(O)c1C(=O)O | 0.9% | nt | nt | -16.1 | -2.3 | 17.4%
CC(C)(C)NCCOc1ccc(Br)cc1 | i | -9.5% | -2.6% | -51.6* | -9.6 | 27.0%
c1ccc([C@H]2CN3C(=N2)Sc2ccccc23)cc1 | -38.7% | nt | nt | -51.7* | -14.2 | -22.2%
COC[C@H](c1ccc(C(F)(F)F)cc1)N1CCN(C2(C)CCN(C(=O)c3c(C)ncnc3C)CC2)C[C@H]1C | nt | nt | nt | nt | 12.7 | nt
CCCOC(=O)c1ccccc1O | nt | nt | nt | nt | 4.0 | nt
COc1ccc(Cl)cc1-c1cc(C(=O)NCC2CCCCC2)[nH]n1 | -21.2% | nt | nt | -57.7* | -16.4 | nt
CCCCCCCCCCC[N+](C)(C)CC/C=C1/c2ccccc2Sc2ccc(Cl)cc21 | i | -0.2% | nt | -124.0* | -3.3 | -24.7%
O=C(c1ccc(F)cc1)C(CCCCCC(CN1CCOCC1)C(=O)c1ccc(F)cc1)CN1CCOCC1 (stereo not drawn) | -2.4%[57.5 µM] | -4.2% | 4.6% | -58.2* | -13.4 | -62.0%
O=C(Nc1ccc(OC(F)F)cc1)c1ccccn1 | i | 1.1% | 0.1% | 1.4 | 0.3 | -33.6%
CC(C)(CO)NCc1ccccc1OCC(=O)Nc1ccccc1 | i | 1.1% | 3.0% | -28.5 | -12.3 | -4.1%
CCOc1ccccc1NC(=O)c1c(Br)cnn1C | i | nt | -8.1% | 15.3 | 35.4* | -6.1%
CCN1CCN(C(=O)c2ccc3c(c2)N(Cc2ccccc2)C(=O)c2ccccc2S3(=O)=O)CC1 | ? | 7.8% | nt | -72.2* | -15.2 | -19.4%
